Measurements as given in PubChem BioAssay (NCATS).
Calls of active or inactive are those of the source. The call rests on the fitted dose curve; in most records, active means well fitted cell-killing curve with a large enough effect; inconclusive means small, poorly fitted or top-dose-only effect; inactive means flat fitted curve, though single readings scatter.

Assay: MultiTox-Fluor Cytotoxicity Assay - LYMP1-003 - Live Cells (AID 962);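 on activity change, negative = fewer live cells: 0% = DMSO only and full loss = 92 µM tetraoctylammonium bromide; cytotoxic hits lower the live-cell protease signal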
Settings: LYMP1-003 lymphoblastoid cells, MultiTox-Fluor live-cell protease fluorescence; series mostly up to 92.2 µM; activity change, negative = fewer live cells: at the top concentration
Excerpt: NIH Chemical Genomics Center [NCGC]
NIH Molecular Libraries Screening Centers Network [MLSCN]
National Institutes of Environmental Health Sciences [NIEHS]
National Toxicology Program [NTP]
We have developed a 1536-well cell-based assay for quantitative high throughput screening (qHTS) against a number of cell lines to determine in vitro cytotoxicity of small molecules. This particular assay uses a human lymphoblastoid cell line (LYMP1-003) purchased from Coriell Institute.
NCGC Assay Protocol Summary:
The MultiTox-Fluor Cytotoxicity Assay (Promega) is a homogeneous method to simultaneously measure the relative number of live and dead cells in culture by detecting changes in cell membrane integrity. There are two fluorogenic peptide substrates in the assay reagent. Viable cells are determined when the cell-permeant substrate (GF-AFC) enters the cell and is cleaved by protease from live cells resulting in liberated fluorophore. This live-cell protease activity restricted to viable cells is proportional to cell number. The dead cells are determined by using fluorogenic cell-impermeant peptide substrate (bis-AAF-R110) which cleaved by dead cell proteases leaking from damaged cell membrane.
Using the MultiTox-Fluor Cytotoxicity Assay, the relative number of live cells was measured in the lymphoblastoid cell line with complete culture medium following compound treatment for 16 hours. The assay was performed in opaque black Kalypsys 1536-well plates. In the screen, tetraoctylammonium bromide was used as positive control. Library compounds were measured for their ability to cause acute toxicity in the cell line, as reflected by a decrease in live cell protease activity, in a concentration-dependent manner. […] AC50 values were determined from concentration-response data modeled with the standard Hill equation.
qHTS protocol for MultiTox-Fluor Cytotoxicity assay
[Step] [Parameter] [Value] [Description]
1. Reagent; 5 uL; 2500 lymphoblastoid cells/well
2. Time; 5 hr; 37 C incubation
4. Controls; 23 nL; Tetraoctylammonium bromide 6.4pM to 92 uM
5. Time; 16 hr; 37 C incubation
6. Reagent; 5 uL; MuliTox-Fluor Assay reagent
7. Time; 60 min; Room Temperature
8. Detection; live-cell fluorescence (Ex/Em=405/510); EnVision plate reader
Keywords: cell viability, cytotoxicity, lymphoblastoid cell line, fluorescence, NTPHTS, NTPHTS_NCGC, NIEHS, EPA, DSSTox, MLSMR, MLSCN, NIH Roadmap, qHTS, NCGC
Potency means the concentration at half of the fitted maximal effect.

Row | Compound | activity change, negative = fewer live cells | Potency
1 | CC(C)(OO)c1ccccc1 | -14.1% (inactive) | –
2 | CN=C=S | 0.97% (inactive) | –
3 | CCOP(=S)(OCC)SCSC(C)(C)C | 0.42% (inactive) | –
4 | C=CCc1ccc2c(c1)OCO2 | -4.8% (inactive) | –
5 | COC1=CC(=O)O[C@@H](/C=C/c2ccc3c(c2)OCO3)C1 | -9.42% (inactive) | –
6 | BrCCBr | -4.01% (inactive) | –
7 | O=C(Cl)/C=C/C(=O)Cl | -10.6% (inactive) | –
8 | Clc1ccc2ccccc2c1 | -4.6% (inactive) | –
9 | C=CCOC(C)=O | 0.269% (inactive) | –
10 | c1nc[nH]n1 | 0.568% (inactive) | –
11 | S=C=Nc1cccc2ccccc12 | -4.96% (inactive) | –
12 | CCCCCCCC(=O)Cl | -3.97% (inactive) | –
13 | CCCCOC(=O)c1ccccc1C(=O)OCCCC | -1.22% (inactive) | –
14 | CCOc1ccc(N)cc1 | -4.6% (inactive) | –
15 | C=CC(C)=O | -1.85% (inactive) | –
16 | ClC(Cl)(Cl)c1ccccc1 | – | inactive
17 | CCCCOCCOP(=O)(OCCOCCCC)OCCOCCCC | -14.5% (inactive) | –
18 | CCCSC(=O)Cl | -5.58% (inactive) | –
19 | NC(=S)Nc1ccccc1 | – | inactive
20 | c1ccc(N=Nc2ccccc2)cc1 | -0.0892% (inactive) | –

Row | Compound | activity change, negative = fewer live cells | Potency
21 | O=NN(CCO)CCO | -2.13% (inactive) | –
22 | Clc1cc(Cl)c(-c2cc(Cl)c(Cl)cc2Cl)cc1Cl | -1.91% (inactive) | –
23 | C1CCC2CCCCC2C1 (stereo not given) | -3.29% (inactive) | –
24 | OCC1CO1 (stereo not given) | -12% (inactive) | –
25 | O=C(Cl)C(Cl)(Cl)Cl | -1.01% (inactive) | –
26 | C=CCOC(=O)c1ccccc1N | -3.35% (inactive) | –
27 | O=C=NC1CCCCC1 | – | inactive
28 | CCc1cccc(CC)c1N(COC)C(=O)CCl | -4.6% (inactive) | –
29 | C[C@]12CC[C@H]3[C@@H](CCC4=CC(=O)CC[C@@]43C)[C@@H]1CC[C@@H]2O | -2.44% (inactive) | –
30 | C=CCc1ccc(OC)cc1 | -4.32% (inactive) | –
31 | c1ccc(OP(Oc2ccccc2)Oc2ccccc2)cc1 | -1.2% (inactive) | –
32 | Cc1cccc([N+](=O)[O-])c1 | -7.37% (inactive) | –
33 | Clc1nc(Cl)nc(Cl)n1 | -3.42% (inactive) | –
34 | O=C1C(Cl)=C(Cl)C(=O)C(Cl)=C1Cl | – | 50.1 µM (active)
35 | CC(O)CCl (stereo not given) | -7.28% (inactive) | –
36 | N#CCCCl | – | inactive
37 | Cc1ccc([N+](=O)[O-])cc1C | -8.25% (inactive) | –
38 | Clc1cccc(C(Cl)(Cl)Cl)n1 | -5.73% (inactive) | –
39 | C[N+](C)(C)Cc1ccccc1 | -0.902% (inactive) | –
40 | c1ccc(-c2ccccc2)cc1 | -12.3% (inactive) | –
